Compound activity (PubChem)
A selection: hits, their analogues and other compounds. The true share with any hit is near 21%.
D3 ag – agonists of human D3 dopamine receptor. D3R DiscoveRx beta-arrestin cells, luminescence, 90 min. P35462. 410,000 tested, 0.58% active. max activation, %; in the data active = max activation above about 30%
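Agonist-mode cell screen: cells plated at 1500/well and incubated overnight at 37 °C, then exposed to library compounds for 90 min at 37 °C. Detection reagent was added for 30–60 min at room temperature, and luminescence was read.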
D3 antag – blocks the human D3 dopamine receptor; P35462; D3R cells, DiscoveRx beta-arrestin luminescence, antagonist mode; hits give low values; max response, negative = inhibition, %; 360,000 tested, 2.5% active; in the data active = max response below about -50%; inconclusive = no clear call, values can overlap the other calls
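Cells plated overnight at 1500 cells/well, then exposed to library compounds with dopamine controls for 90 minutes at 37 degrees C. DiscoveRx reagent added for 30–60 minutes at room temperature; luminescence read, quantitative HTS format.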
TDP1 cell CPT – DT40-hTDP1 cell growth loss with CPT | Potency, µM (top dose mostly 46.2 µM), usual class: inhibitors | 420,000 tested, 12% active | chicken DT40 Tdp1-/-;hTDP1 cells + 20 nM CPT, ATP luminescence, 48 h; also: nearly all actives have a fitted effect of over 55% in size
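Chicken DT40 Tdp1-/- cells complemented with human TDP1, 400 cells/well, exposed to compounds plus 20 nM camptothecin for at least 48 h at 37 C; viability read as ATP content by CellTiter-Glo luminescence.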
IL1B secr inh – inflammasome signaling inhibition, IL-1 beta readout | activity change, % at 57.5 µM | THP-1 LPS/ATP IL-1B secretion, AlphaLISA, 16 h; hits give low values | 360,000 tested, 4.7% active; in the data active = activity change below about -50%; inconclusive = mostly about -30% to -49%
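Secreted IL-1B measured by AlphaLISA bead assay after 16 h compound exposure of THP-1 cells; compounds (final up to 57.5 uM) added 1 h before LPS (250 ng/mL) and ATP (1.25 mM) stimulation; lower signal means less secretion.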
DT40 TDP1 no CPT – qHTS for Inhibitors of human tyrosyl-DNA phosphodiesterase 1 (TDP1): qHTS in cells in absence of CPT; DT40 Tdp1-/- hTDP1 cells, no CPT, ATP luminescence, 48 h; Potency, µM (highest dose often 46.2 µM), actives largely listed as inhibitors; 420,000 tested, 15% active; also: nearly all actives have a fitted effect of over 55% in size
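Compound effects on proliferation are scored in DT40 Tdp1-/-;hTDP1 cells in the absence of CPT. ATP levels (CellTiter-Glo luminescence) are recorded after a ≥48 hr, 37 °C incubation.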
ClpP mod – qHTS Assay for Activators of ClpP | ATP-dependent Clp protease proteolytic subunit (Bacillus subtilis (strain 168)), P80244 | purified B. subtilis ClpP, FRET peptide cleavage, 20 min | Potency, µM (highest dose often 57.5 µM) | 340,000 tested, 1.9% active; active = well fitted falling curve with a large enough effect; inconclusive = small, poorly fitted or top-dose-only effect; inactive = no such curve, though single readings can be large or run the other way; also: the source files actives as falling curves though it sought activators and does not explain the sign; nearly all actives have a fitted effect of over 65% in size
Target sequence (P80244 whole entry, looked up): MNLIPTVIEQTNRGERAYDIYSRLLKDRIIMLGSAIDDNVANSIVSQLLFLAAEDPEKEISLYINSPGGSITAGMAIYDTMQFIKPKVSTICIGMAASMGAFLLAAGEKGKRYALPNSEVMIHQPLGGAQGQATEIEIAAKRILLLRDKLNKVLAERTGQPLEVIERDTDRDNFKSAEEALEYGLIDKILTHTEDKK
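ClpP 10 microg/mL final, pH 8 Tris/KCl buffer with BSA, glycerol, Tween-20; compound pinned in; FRET-FV substrate; RT 20 min; Ex320/Em430; ΔFRET vs ADEP 5.8 microM, DMSO, no enzyme.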
Large screens that a line does not name were inactive. Unless noted, calls follow the shape of the dose curve; as a rule, active = well fitted inhibition curve with a large enough effect; inconclusive = small, poorly fitted or top-dose-only effect; inactive = flat fitted curve, though single readings scatter.

O=C(c1cc(F)ccc1F)C1CCCN(Cc2cccc(Cl)c2)C1 (stereo unspecified)	D3 antag -79, DT40 TDP1 no CPT inconclusive
CC1=NNC(=O)C1Br (stereo unspecified)	TDP1 cell CPT inconclusive, DT40 TDP1 no CPT inconclusive
CN(C)CC1CSCCC1(O)c1ccc(C(F)(F)F)cc1 (stereo unspecified)	none
COc1cccc(N2CCN(Cc3cccc(Cl)c3)CC2)c1	D3 antag -74
N/C(=N\N=C\c1ccc(O)cc1O)N[N+](=O)[O-]	D3 antag -64
Cc1ccccc1NC(=O)N1Cc2ccccc2-n2nncc2C1	none
CCCOP(=O)(OCCC)C1(Nc2ccc(C)cc2)CCCCC1	DT40 TDP1 no CPT inconclusive
Cc1cc(C)cc(-n2c(C)cc(/C=C3\C(=O)NC(=O)N(C)C3=O)c2C)c1	D3 antag -65
S=P(N1CCCCCC1)(N1CC1)N1CC1	TDP1 cell CPT 3.3µM, DT40 TDP1 no CPT 4.1µM
CCc1cccc(CC)c1NC(=S)N1CC2CC(C1)c1cccc(=O)n1C2 (stereo unspecified)	none
COc1cccc(C(=O)C2CCCN(Cc3ccon3)C2)c1 (stereo unspecified)	none (no result: ClpP mod)
COC(=O)C1=C(c2cc3ccccc3o2)C[C@@H]2CC[C@H]1N2C(=O)NCCO	none
CCOc1cc(/C=C2/C(=O)NC(=O)N(c3ccc(CC)cc3)C2=O)ccc1OC(=O)c1cccs1	DT40 TDP1 no CPT 29µM
Cc1ccccc1-n1c(O)c(C(c2ccncc2)c2c(O)n(-c3ccccc3C)c(=O)[nH]c2=O)c(=O)[nH]c1=O	DT40 TDP1 no CPT inconclusive
COC(=O)C1=C(c2ccc(F)cc2OCc2ccccc2)C[C@@H]2CC[C@H]1N2C(=O)NCCOc1ccccc1Cl	D3 antag inconclusive, TDP1 cell CPT 21µM, DT40 TDP1 no CPT 16µM
COc1nc(NC(C)C)nc(N(C#N)CN2C(=O)c3ccccc3S2(=O)=O)n1	D3 antag -58, TDP1 cell CPT 23µM, IL1B secr inh inconclusive (no result: ClpP mod)
CC(C)N1C(=O)CCC1C(=O)N1CCC2(CC1)OCCO2 (stereo unspecified)	none
C#CC1(O)CCC2C3CCC4=CC(=O)CCC4=C3C=CC21C (stereo unspecified)	TDP1 cell CPT 8.2µM, DT40 TDP1 no CPT 15µM, ClpP mod 28µM
O=C(O)Cc1cccnc1C(=O)O	none (no result: D3 ag, D3 antag, IL1B secr inh, ClpP mod)
COC(=O)C1C2c3ccccc3C(c3ccccc32)C1(C)C(=O)OC (stereo unspecified)	none (no result: ClpP mod)
Cc1ccc(-c2nc(S(=O)(=O)c3ccccc3)c(SCC(=O)NC3CCCCC3)o2)cc1	TDP1 cell CPT 13µM, DT40 TDP1 no CPT inconclusive (no result: D3 antag, IL1B secr inh)
O=P(OCC(F)(F)C(F)F)(N1CCOCC1)N1CCOCC1	none
Cc1ccc(Cn2cccc(C(=O)Nc3nnc(C)s3)c2=O)cc1	none (no result: D3 antag, IL1B secr inh)
COC(=O)C1=C(c2ccc(F)cc2F)C[C@@H]2CC[C@H]1N2C(=O)NC1Cc2ccccc2C1	TDP1 cell CPT inconclusive, DT40 TDP1 no CPT inconclusive
O=C1NCN(c2ccccc2)C12CCN(C(CCc1ccccc1)c1nnnn1C1CCCCC1)CC2 (stereo unspecified)	TDP1 cell CPT inconclusive, IL1B secr inh -56, DT40 TDP1 no CPT inconclusive
COC(=O)C1=C(c2ccc(F)cc2OCc2ccccc2)C[C@@H]2CC[C@H]1N2C(=O)NCc1ccc(Br)cc1	TDP1 cell CPT inconclusive, IL1B secr inh -60, DT40 TDP1 no CPT 15µM
Cc1cc(O)c(CN2CC=C(c3ccccc3)CC2)cc1C(C)C	D3 antag -73, TDP1 cell CPT inconclusive, DT40 TDP1 no CPT inconclusive (no result: ClpP mod)
COc1nc(C)nc(NC(=O)NS(=O)(=O)c2ccccc2Cl)n1	none
CCOc1ccccc1N1C(=O)CC(=O)NC1=O	none
